Assay results as given in PubChem BioAssay AID1159580 (chemical genetic matrix, 2015).
Values joined by “and” are separate entries in the source; they are usually repeats but may differ in a detail not shown here. Equal values may be shown once. Among all 5,500 compounds or so, about 2,000 (36%) were called active. Inconclusive results (about 18%) are left out. Rule as the data show it: active = normalized growth mostly below about 0.91 (no sharp cut-off); inconclusive = no clear call, values can overlap the other calls; inactive = mostly above about 0.92. The list shows a part of the results.

Test: chemical genetic growth profiling, strain panel (AID 1159580);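 also: tested at 20 µM; growth read once vehicle control cultures reached saturation at 30 °C; 1 = growth at the plate median or of vehicle wells; lower values mean less growth of the strain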
Settings: S. cerevisiae deletion strains, growth OD

Measured: normalized growth

c1ccc2[nH]c(-c3cscn3)nc2c1
active: locus YDR195W, strain ref2 1.15 [resistant] | locus YEL003W, strain gim4, stronger effect = lower value 0.132 | locus YER155C, strain BEM2 (second series), stronger effect = lower value 0.833
inactive: locus YAL021C, strain ccr4, stronger effect = lower value 0.964 | locus YAL026C, strain drs2, stronger effect = lower value 0.956 | locus YAL030W, strain snc1, stronger effect = lower value 1.01 | locus YBL061C, strain skt5, stronger effect = lower value 1.01 | locus YBR009C, strain hhf1, stronger effect = lower value 0.965 | locus YBR021W, strain FUR4, stronger effect = lower value 0.946 | locus YBR023C, strain chs3, stronger effect = lower value 0.993 | locus YBR171W, strain sec66, stronger effect = lower value 1 | locus YBR229C, strain ROT2, stronger effect = lower value 0.991 | locus YBR231C, strain swc5, stronger effect = lower value 0.958 | locus YBR279W, strain paf1, stronger effect = lower value 1.01 | locus YCL011C, strain gbp2, stronger effect = lower value 0.982 | locus YCL016C, strain dcc1, stronger effect = lower value 0.95 | locus YCL029C, strain bik1, stronger effect = lower value 0.945 | locus YCL061C, strain MRC1, stronger effect = lower value 0.991 | locus YCL069W, strain vba3, stronger effect = lower value 0.996 | locus YCR088W, strain abp1, stronger effect = lower value 1.01 | locus YDL005C, strain med2, stronger effect = lower value 1.02 | locus YDL035C, strain GPR1, stronger effect = lower value 0.996 | locus YDL040C, strain nat1, stronger effect = lower value 1.01 | locus YDL074C, strain BRE1, stronger effect = lower value 0.94 | locus YDL101C, strain DUN1, stronger effect = lower value 1.01 | locus YDL134C, strain PPH21, stronger effect = lower value 0.998 | locus YDL185W, strain tfp1, stronger effect = lower value 1.01 | locus YDL192W, strain arf1, stronger effect = lower value 1.01 | locus YDR069C, strain doa4, stronger effect = lower value 0.988 | locus YDR101C, strain arx1, stronger effect = lower value 0.945 | locus YDR137W, strain rgp1, stronger effect = lower value 0.91 | locus YDR159W, strain sac3, stronger effect = lower value 0.965 | locus YDR162C, strain NBP2, stronger effect = lower value 1.01 | locus YDR297W, strain sur2, stronger effect = lower value 1.03 | locus YDR318W, strain mcm21, stronger effect = lower value 0.998 | locus YDR334W, strain swr1, stronger effect = lower value 0.998 | locus YDR335W, strain msn5, stronger effect = lower value 1.02 | locus YDR388W, stronger effect = lower value 1.01 | locus YDR392W, strain spt3, stronger effect = lower value 0.867 | locus YDR502C, strain sam2, stronger effect = lower value 0.971 | locus YEL037C, strain rad23, stronger effect = lower value 0.991 | locus YEL061C, strain CIN8 (second series), stronger effect = lower value 1 | locus YEL061C, strain CIN8, stronger effect = lower value 0.987 | locus YER015W, strain faa2, stronger effect = lower value 0.997 | locus YER016W, strain bim1, stronger effect = lower value 0.995 | locus YER110C, stronger effect = lower value 1.02 | locus YER111C, strain swi4, stronger effect = lower value 1.01 | locus YER155C, strain BEM2, stronger effect = lower value 0.991 | locus YER167W, strain BCK2, stronger effect = lower value 0.997 | locus YFR010W, strain ubp6, stronger effect = lower value 0.986 | locus YGL078C, strain dbp3, stronger effect = lower value 1.01 | locus YGL086W, strain mad1, stronger effect = lower value 0.959 | locus YGL167C, strain pmr1, stronger effect = lower value 1.02 | locus YGL173C, strain kem1, stronger effect = lower value 1.01 | locus YGL227W, strain vid30, stronger effect = lower value 1.02 | locus YGL240W, strain doc1, stronger effect = lower value 0.957 | locus YGL248W, strain PDE1, stronger effect = lower value 0.992 | locus YGL253W, strain hxk2, stronger effect = lower value 0.998 | locus YGR135W, strain pre9, stronger effect = lower value 1.04 | locus YGR252W, strain gcn5, stronger effect = lower value 0.962 | locus YHR013C, strain ard1, stronger effect = lower value 0.922 | locus YHR027C, strain rpn1, stronger effect = lower value 1.01 | locus YHR030C, strain SLT2, stronger effect = lower value 0.992 and 0.96 | locus YHR079C, strain IRE1 (second series), stronger effect = lower value 1 | locus YHR079C, strain IRE1, stronger effect = lower value 0.963 | locus YHR094C, strain hxt1, stronger effect = lower value 1.01 | locus YHR129C, strain ARP1, stronger effect = lower value 0.993 | locus YHR142W, strain chs7, stronger effect = lower value 1 | locus YHR200W, strain rpn10, stronger effect = lower value 1 | locus YIL066C, strain RNR3, stronger effect = lower value 0.954 | locus YIL073C, strain SPO22, stronger effect = lower value 1.06 | locus YIL125W, strain kgd1, stronger effect = lower value 1 | locus YIR030C, strain dcg1, stronger effect = lower value 0.994 | locus YJL092W, strain hpr5, stronger effect = lower value 0.997 | locus YJL095W, strain BCK1 (second series), stronger effect = lower value 1.02 | locus YJL095W, strain BCK1, stronger effect = lower value 0.997 and 0.958 | locus YJL115W, strain asf1, stronger effect = lower value 1 | locus YJL129C, strain trk1, stronger effect = lower value 1.02 | locus YJL134W, strain LCB3, stronger effect = lower value 1 | locus YJL154C, strain vps35, stronger effect = lower value 1.01 | locus YJL164C, strain tpk1, stronger effect = lower value 0.966 | locus YJL166W, strain qcr8, stronger effect = lower value 1 | locus YJL168C, strain set2, stronger effect = lower value 1.01 | locus YJL187C, strain SWE1 (second series), stronger effect = lower value 0.974 | locus YJR043C, strain POL32, stronger effect = lower value 0.964 | locus YJR066W, strain TOR1, stronger effect = lower value 0.917 | locus YJR075W, strain HOC1, stronger effect = lower value 0.979 | locus YKL009W, strain mrt4, stronger effect = lower value 1.02
